Compound activity: PubChem, National Center for Advancing Translational Sciences (NCATS)
Hits are enriched below; roughly 19% of the tested compounds scored in any of these assays.
TDP1 cell noCPT: qHTS for Inhibitors of human tyrosyl-DNA phosphodiesterase 1 (TDP1): qHTS in cells in absence of CPT; DT40 Tdp1-/- hTDP1 cells, no CPT, ATP luminescence, 48 h; Potency, µM (highest dose often 46.2 µM), for the others: top-dose activity change, negative = growth inhibition, most hits filed as inhibitors; 420,000 tested, 15% active; further: nearly all actives have a fitted effect of over 55% in size
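Compound effects on proliferation are scored in DT40 Tdp1-/-;hTDP1 cells in the absence of CPT. ATP levels (CellTiter-Glo luminescence) are recorded after a ≥48 hr, 37 °C incubation.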
HT1080-NT tox: kills 2HG-producing HT-1080-NT fibrosarcoma cells | HT-1080-NT fibrosarcoma viability, CellTiter-Glo ATP luminescence, 48 h | Potency, µM (doses to about 46.1 µM), inactives show at the highest dose activity, negative = less viability, hits mostly cytotoxic | 360,000 tested, 1.6% active | AID 686970;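 further: NT is the 2HG producing partner of a matched IDH1 knockdown line; 0% = DMSO-treated cells and -100% = media-only wells without cells; nearly all actives have a fitted effect of over 55% in size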
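Viability of the 2HG-overproducing fibrosarcoma line after 48 hours of compound exposure at 37 degrees C was determined by luminescence with CellTiter-Glo, and concentration-effect curves were then fitted and categorized.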
KB-V1 MDR tox: kills drug-selected multidrug resistant KB-V1 cells | KB-V1 MDR cells viability, CellTiter-Glo, 72 h | Potency, µM (doses to about 46.1 µM), usual class: cytotoxic | 400,000 tested, 3.4% active; further: nearly all actives have a fitted effect of over 60% in size
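Cytotoxicity toward P-gp-expressing KB-V1 cells was determined as loss of CellTiter-Glo luminescence after 72 h at 37 degrees C. Compounds were tested in quantitative HTS format across a concentration range, with curves fitted to normalized data.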
HT1080 IDH1KD tx: kills HT-1080 cells with IDH1 knockdown. HT-1080 IDH1 knockdown viability, ATP luminescence, 48 h. Potency, µM (series often up to 46.1 µM), without a hit: top-dose activity, negative = toxicity, usual class: cytotoxic. 360,000 tested, 2% active;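 further: 0% = DMSO wells and -100% = cell-free medium wells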
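Knockdown cells (IDH1KD HT-1080) received compounds 2 h after plating at 750 cells/well and were kept 48 h at 37 °C in 5% FBS RPMI. A CellTiter-Glo luminescence read gave % activity for curve fitting.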
KB-3-1 tox: KB-3-1 parental cell cytotoxicity; Potency, µM (top dose mostly 46.1 µM), usual class: cytotoxic; 400,000 tested, 1.4% active; KB-3-1 viability, CellTiter-Glo ATP luminescence, 72 h; further: nearly all actives have a fitted effect of over 60% in size
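KB-3-1 cells, DMEM (no phenol red) + 10% FBS; compound by pin transfer, 72 h, 37 °C. Readout: CellTiter-Glo luminescence after 10 min. Data normalized, curve-fitted.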
TDP1 cell CPT: growth inhibition of DT40 Tdp1-/-;hTDP1 cells with camptothecin (screen for TDP1 inhibitors); chicken DT40 Tdp1-/-;hTDP1 cells + 20 nM CPT, ATP luminescence, 48 h; Potency, µM (titrated, usually from 46.2 µM), for the others: at the highest dose activity change, negative = growth inhibition, hits mostly inhibitors; 420,000 tested, 12% active; further: nearly all actives have a fitted effect of over 55% in size
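Chicken DT40 Tdp1-/- cells stably complemented with human TDP1 were seeded at 400 cells/well in medium containing 20 nM camptothecin, exposed to pin-transferred compounds, and grown at 37 °C for at least 48 hr. Viability was read as ATP luminescence.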
Active calls of the source: *; i = inactive; ? = inconclusive; · = no result shown; [ ] = another dose, or the depositor's remark. The call rests on the fitted dose curve; in most records, active means well fitted curve in the direction sought with a large enough effect; inconclusive means small, poorly fitted or top-dose-only effect, or another doubt; inactive means no such curve, though single readings can be large; an effect the other way counts as inactive or inconclusive. Unless noted, on the % scale 0 is the no-effect control and ±100 the full control effect; potency means the concentration at half of the fitted maximal effect.

SMILES	TDP1 cell noCPT	HT1080-NT tox	KB-V1 MDR tox	HT1080 IDH1KD tx	KB-3-1 tox	TDP1 cell CPT
COc1cc(CN2C(=O)CC[C@@H]3CN(Cc4ccccn4)CC[C@@H]32)cc(OC)c1OC	-23%	·	·	·	·	3%
Cc1ccc2nc(Cl)c3cc(C(=O)N(CCN(C)C)Cc4ccco4)sc3c2c1	?	?	?	23µM*	?	-109%
O=C(Nc1ccccc1N1CCCCC1)c1ccc(F)c(S(=O)(=O)N2CCOCC2)c1	21µM*	-17%	i	-13%	?	16µM*
CC(C)CSc1ccccc1NC(=O)c1sc2nc(-c3ccncc3)ccc2c1N	7.3µM*	·	i	·	i	5.8µM*
Cc1cccc(NC(=O)C2C(c3ccccc3)C2(Cl)Cl)c1 (stereo not drawn)	13µM*	-2%	i	-16%	i	?
Cn1c(=O)[nH]c(=O)c2c1nc(Sc1nc3ccccc3s1)n2Cc1ccccc1	6.5µM*	?	?	?	i	8.2µM*
CC(=O)Nc1cccc(NC(=O)c2cccc(Cl)c2)c1	-6%	14%	i	16%	i	-15%
COc1cccc(NC(=O)N2CCCC2C(=O)NC23CC4CC(CC(C4)C2)C3)c1 (stereo not drawn)	-19%	-1%	i	-8%	i	-13%
CCN(C(=O)COc1cc(=O)n(CC)c2ccccc12)c1cccc(Cl)c1	?	-11%	2.1µM*	12%	?	15µM*
O=C(Nc1ccccc1)NC1CCCCCCC1	29µM*	14%	i	6%	i	?
O=C(CCC1N=C2c3ccccc3N=C(SCc3ccccc3Cl)N2C1=O)NCc1ccco1 (stereo not drawn)	18µM*	-20%	?	-25%	i	?
Cn1ccc2c(-c3ccc(C(=O)O)cc3)cc3c(c21)C1CCC3O1 (stereo not drawn)	-14%	12%	i	18%	i	-4%
CC1(C(=O)N(CC(=O)NC2CCCC2)Cc2ccco2)CC(=O)N=C2C=CC=CN21 (stereo not drawn)	11%	3%	?	7%	i	0%
Cc1sc(NC(=O)CSc2nc(N)n(CC(=O)c3ccccc3)n2)c(C#N)c1C	-19%	-9%	i	-10%	i	-2%
COc1ccc(C2(CNC(=O)c3ccc(Br)o3)CCOCC2)cc1	?	7%	i	9%	i	-28%
O=C(NC1CCCCCC1)c1c2c(nc3ccccc13)CCN(Cc1ccccc1)C2	29µM*	14%	i	16%	i	18µM*
CSc1ccc(CN2CCC(C)(Oc3cccc(Cl)c3)C2)cc1 (stereo not drawn)	?	-3%	i	3%	i	?
O=C(/C(=C/O)N=Nc1ccccc1)c1ccncc1	?	?	i	2%[9.24 µM]	i	?
Cc1ccc(S(=O)(=O)N2CCN(c3nc(-c4ncco4)nc4ccccc34)CC2)cc1	11µM*	-9%	·	-7%	·	11µM*
O=C(c1ccc2c(=O)n(Cc3ccccc3)c(=S)[nH]c2c1)N1CCCC1	?	-1%	i	-8%	i	-22%
COc1c2ccccc2nn1C(C)C	-7%	17%	i	1%	i	25%
COC(=O)CCN(C1CCCCC1)S(=O)(=O)c1ccc(S(=O)(=O)N2CCCCC2)cc1	13µM*	-26%	?	24%	i	29µM*
COc1ccc(NC(=O)C[C@H]2C(=O)N(c3ccc(OC)cc3)C[C@@H]2c2ccc(Br)cc2)cc1	23µM*	-5%	?	-7%	i	?
CC1CCCCC1NC(=O)COC(=O)c1ccc2c(=O)n3c(nc2c1)CCC3 (stereo not drawn)	7%	1%	i	1%	i	-10%
CC(NC(=O)C1CCOCC1)c1nnc2n1CCN(Cc1ccc(F)cc1)CC2 (stereo not drawn)	-5%	·	·	·	·	16%
